Publication PMC4336329 (PLoS ONE, 2015)
The campaign covered roughly 310,000 compounds. About 2,200 (0.71%) showed an effect of 50% or more. The effect is printed as a negative number. The full list was thinned out, with strong results kept by preference.

These compounds were tested against human ether-à-go-go-related gene (hERG) potassium channel (human, UniProt Q12809) (assay: primary screen, population patch clamp on CHO cells stably expressing hERG; higher = less effect of the substance).
Chain of human ether-à-go-go-related gene (hERG) potassium channel (Q12809 whole entry, looked up): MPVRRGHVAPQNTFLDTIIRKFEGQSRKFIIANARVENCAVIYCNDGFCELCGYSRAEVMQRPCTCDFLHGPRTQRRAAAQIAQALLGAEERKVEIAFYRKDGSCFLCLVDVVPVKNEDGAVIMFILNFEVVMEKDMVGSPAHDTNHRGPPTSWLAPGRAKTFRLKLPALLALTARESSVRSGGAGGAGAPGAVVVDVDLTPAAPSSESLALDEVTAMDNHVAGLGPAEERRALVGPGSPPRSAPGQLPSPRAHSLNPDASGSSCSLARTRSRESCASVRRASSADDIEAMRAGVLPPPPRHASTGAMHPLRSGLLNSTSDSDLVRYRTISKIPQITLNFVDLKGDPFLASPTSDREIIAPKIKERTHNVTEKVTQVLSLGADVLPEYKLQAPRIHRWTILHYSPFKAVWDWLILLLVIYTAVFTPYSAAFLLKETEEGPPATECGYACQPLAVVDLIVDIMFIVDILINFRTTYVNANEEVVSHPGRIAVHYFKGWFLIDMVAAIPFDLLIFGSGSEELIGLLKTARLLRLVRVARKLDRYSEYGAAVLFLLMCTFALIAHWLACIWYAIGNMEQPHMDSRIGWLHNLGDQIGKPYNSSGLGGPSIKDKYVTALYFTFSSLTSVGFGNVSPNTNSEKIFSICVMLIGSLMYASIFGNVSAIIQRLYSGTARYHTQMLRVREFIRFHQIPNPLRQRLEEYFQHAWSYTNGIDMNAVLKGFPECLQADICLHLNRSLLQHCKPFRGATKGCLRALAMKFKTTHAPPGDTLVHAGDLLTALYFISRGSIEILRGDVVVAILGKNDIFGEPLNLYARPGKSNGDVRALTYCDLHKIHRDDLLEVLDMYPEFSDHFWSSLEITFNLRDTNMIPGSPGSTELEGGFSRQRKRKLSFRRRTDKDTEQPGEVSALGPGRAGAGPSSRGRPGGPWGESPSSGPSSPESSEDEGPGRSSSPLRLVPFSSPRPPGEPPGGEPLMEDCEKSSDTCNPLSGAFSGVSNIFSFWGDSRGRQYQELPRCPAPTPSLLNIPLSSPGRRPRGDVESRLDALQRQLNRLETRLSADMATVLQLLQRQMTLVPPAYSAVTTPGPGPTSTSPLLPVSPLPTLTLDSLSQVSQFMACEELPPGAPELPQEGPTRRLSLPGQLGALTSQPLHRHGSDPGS

Structure (SMILES)	hERG current change (%, negative = inhibition) at 1uM [%]
CCOC(=O)c1nc2cc3n(c(C)c-2c1C)C(C)C(C)=C3C.Cl (stereo not drawn)	-13.9
Cc1ccc(/C=C2/C(=O)NC(=O)N(C)C2=O)cc1	7.48
CC(C)OC(=O)CC(=O)CSc1nc2c(cc1C#N)CCC2	16.3
COC(=O)CCNC(=O)Cc1c(C)n(C(=O)c2ccc(Cl)cc2)c2ccc(OC)cc12	8.1
N=c1c(C(=O)NC2CCCCC2)cc2c(=O)n3ccccc3nc2n1Cc1ccc(F)cc1	-29.5
Cc1cccc(OCC(=O)NC(=S)Nc2ccc(S(=O)(=O)NC3CCCCC3)cc2)c1	11.2
COc1ccc(Nc2nnc(C)c3ccccc23)cc1C(N)=O	16.1
COc1cccc(OCC(O)CN2CCc3ccccc3C2)c1.Cl (stereo not drawn)	-57.6
Cc1nc2sccn2c(=O)c1S(=O)(=O)NCc1ccccc1	9.92
CCN(Cc1nc2ccccc2c(=O)[nH]1)Cc1cc(=O)oc2cc(C)c(C)cc12	-25.2
CC(C)n1c(N2CCN(C(=O)c3cccs3)CC2)nc2ccccc21	-26.9
CCOc1ccc2[nH]c3nc(SCC(=O)OC(C)C)nnc3c2c1	14.6
Brc1csc(C=Nc2ccc3c(c2)OCCOCCOCCOCCO3)c1	-78.1
COc1ccc(CCN(C)Cc2ccc(OC)c(OCc3ccccc3)c2)cc1OC	-77
Cc1csc(N2CCCC2c2nc3cc(Cl)c(N4CCCCC4)cc3n2CCOCCO)n1 (stereo not drawn)	-2.57
COc1ccc(N2CCN(C(=O)c3cc(=O)c4cc(C)ccc4o3)CC2)cc1	-3.09
CC[C@H]1CC2CN3CCc4c([nH]c5ccccc45)C(C(=O)OC)(C2)C13.Cl (stereo partly drawn)	7.18
Cc1ccc(Cc2cc(C)n[nH]c2=O)cc1	27.1
c1nc(Nc2ccc(N3CCOCC3)cc2)c2ccsc2n1	8.37
FC(F)(F)c1cccc(N2CCN(C(=S)NCC3CCCO3)CC2)c1 (stereo not drawn)	4.59
c1ccc(CSc2nnc3ccc(-c4ccncc4)nn23)cc1	-12

Structure (SMILES)	hERG current change (%, negative = inhibition) at 1uM [%]
COc1ccc(OCCCC(=O)Nc2nc(C)c(C(C)=O)s2)cc1	10.2
O=C(C[n+]1cccc2ccccc21)c1ccccc1.[Br-]	8.9
CCOC(=O)CNC(=O)CSc1nnnn1-c1ccc(C)c(C)c1	0.993
CCCCNC(=O)c1cc2c(=O)n3cccc(C)c3nc2n(CCN2CCOCC2)c1=N	-92.4
CCOC(=O)c1cnc2c(C(=O)OC)cccc2c1NCc1ccco1	-71.4
CSc1ccc(CN2CCN(Cc3ccc([N+](=O)[O-])cc3)CC2)cc1.O=C(O)C(=O)O	-70.5
COc1ccc2c3c(c(=O)oc2c1OCC(=O)O)CCCC3	23.8
COC(=O)c1ccsc1NC(=O)CN1CCN(Cc2ccc3c(c2)OCO3)CC1	-59.7
Cc1cc(=O)[nH]c(N/N=C/c2c(C)nn(-c3ccc(F)cc3)c2Cl)n1	-3.02
CSc1ccc(/C=C(\NC(=O)c2ccccc2)C(=O)NCCN2CCOCC2)cc1	-44.3
COc1ccc(S(=O)(=O)N2CCN(C(=O)CN3C(=O)NC(C)(C)C3=O)CC2)cc1	14
CCN1CCN(c2ccc(S(=O)(=O)N3CCCCC3)cc2NC(=O)c2ccc([N+](=O)[O-])o2)CC1	-73.3
COc1ccc(/C=C(/NC(=O)c2ccc(OC)c(OC)c2)C(=O)NCCCn2ccnc2)cc1	15.5
COc1cccc(NC(=O)C2CCCO2)c1 (stereo not drawn)	11.7
CCOC(=O)N1CCC(N2CCCC(C(=O)c3cccc(OC)c3)C2)CC1 (stereo not drawn)	-13.2
Cc1cc(C(=O)N2CCCC(N3CCN(c4ccccc4C)CC3)C2)n(C)n1 (stereo not drawn)	-87.7
C/C(=N\NC(=O)CN1CCN(Cc2ccccc2)CC1)c1cccs1	-2.13
COc1ccc(S(=O)(=O)NCCc2csc(-c3cccnc3)n2)cc1	-9.72
CN(C)CCCN(C(=O)c1sc2ccccc2c1Cl)c1nc2c(F)cccc2s1.Cl	8.6
CCCCCn1c(NC(=O)c2ccco2)c(C(=O)OCC)c2nc3ccccc3nc21	-73.9
Oc1ccc(-c2[nH]ncc2-c2ccc(Br)cc2)c(O)c1	6.73

Structure (SMILES)	hERG current change (%, negative = inhibition) at 1uM [%]
Cc1cccn2c(=O)c3cc(C(=O)NCCN4CCOCC4)c(=N)n(Cc4cccnc4)c3nc12	9.95
CCn1cc(Cl)c(C(=O)Nc2nc3ccccc3n2CCN2CCCCC2)n1	-51.8
Cc1c2ccccc2nc2c(F)c(N(C)C)c(F)c(F)c12	19.7
COCC(=O)N1CCCC(C(=O)c2ccc(-c3ccccc3)cc2)C1 (stereo not drawn)	0.927
O=C(O)Cn1c(=O)c2c(c3ccccc31)CCC2	11.5
C/C(=N\O)c1ccc2c(c1)OCCO2	12.6
Cc1ccc(CN2CCN(Cc3nc4ccccc4nc3C)CC2CCO)cc1 (stereo not drawn)	-65.3
CC(C)(C)c1cc(C(=O)NN)n(Cc2ccc(Cl)cc2Cl)n1	16.3
O=C(CSc1nc2ccccc2c(=O)n1CCCN1CCOCC1)N1CCN(c2ccccc2)CC1	-6.61
Cl.O=[N+]([O-])c1ccccc1/C=N/NC1=NCCCCC1	-0.325
O=C(/C=C/c1ccccc1)NC1CC2CCCC(C1)N2Cc1ccccc1 (stereo not drawn)	-46.4
O=C(c1ccc(F)cc1)C1CCN(Cc2cn[nH]c2-c2ccc(F)cc2)CC1	-78.9
Cn1nccc1C(=O)NC1CC(C)(C)Cc2c1cnn2-c1ccc(F)cc1 (stereo not drawn)	-20
CCOCCCNS(=O)(=O)c1ccc(NC(=O)C2CC(=O)N(c3ccc(C)cc3)C2)cc1 (stereo not drawn)	11.4
COc1ccc(/C=C/CN2CCN(Cc3ccccc3)C(CCO)C2)cc1 (stereo not drawn)	-28.9
CC1CN(CCCCOc2ccc(F)cc2)CC(C)O1.O=C(O)C(=O)O (stereo not drawn)	-4.39
COC(=O)c1oc2ccccc2c1NC(=O)c1ccccc1O	16.2
CS(=O)(=O)N(CC(=O)N1CCc2ccccc2C1)c1ccc(Br)cc1	13.4
COc1ccc(C[C@@H]2CN3C(=NC[C@@H]3C)N2C[C@H](C)NC(=O)c2ccc(C)c(Br)c2)cc1	-56.4
O=C(Nc1ccc(-c2csc(Nc3ccccc3)n2)cc1)c1cc([N+](=O)[O-])cc(C(F)(F)F)c1	4.72
CCOC(=O)c1cc2c(=O)n3cccc(C)c3nc2n(CC(C)C)c1=NC(=O)c1ccco1	-64.7

Structure (SMILES)	hERG current change (%, negative = inhibition) at 1uM [%]
CSc1ccc(CN2CCC(Oc3cccc(C(=O)N4CCCC4)c3)CC2)cc1	-36.7
CCOC(=O)C1CCN(Cc2cn[nH]c2-c2ccccc2)CC1.O=C(O)C(=O)O	14.2
Cc1ccc(Cn2c(=N)c(S(=O)(=O)c3ccc(C)cc3)cc3c(=O)n4ccccc4nc32)cc1	6.66
Cc1cc(N2CCN(c3ccc([N+](=O)[O-])c4cccnc34)CC2)c2ccccc2n1	-13.9
O=C(c1cc2ccccc2oc1=O)N1CCN(C(=O)C2CCCO2)CC1 (stereo not drawn)	4.25
CCCCCn1c(=O)[nH]c2cc(C(=O)NCCN3CCOCC3)ccc2c1=O	6.68
CC(Sc1nc2ccccc2n1C)C(=O)Nc1ccc(N2CCOCC2)cc1 (stereo not drawn)	6.2
CCOC(=O)Nc1nc(C)c(C(=O)N(C)C)s1	-1.49
COc1cc(NC(=O)C/C(C)=N/NC(=O)C(=O)NC2CCCCC2)c(OC)cc1Cl	-66.8
COc1ccc(NC(=O)CN2CCC(C)CC2)cc1	-0.0667
Cl.Oc1ccc(CCNc2c3ccccc3nc3ccccc23)cc1O	-3.93
CCc1nc2scc(-c3ccccc3)c2c(=O)n1N	2.81
Fc1cccc(Cl)c1CSc1ccc2nnc(-c3ccccn3)n2n1	1.37
CC1CCN(CCOCCOc2ccc(Br)cc2Cl)CC1.O=C(O)C(=O)O	-52
COc1ccc(CCNC(=O)c2cc3c(=O)n4ccccc4nc3n(CCN3CCOCC3)c2=N)cc1	-82
O=C(Cn1cnc(S(=O)(=O)N2CCCCC2)c1)Nc1ccc(OC(F)(F)F)cc1	11.7
O=C(CN1CCN(C/C=C/c2ccccc2)CC1)Nc1ccccc1C(=O)NC1CC1	-88.8
O=c1c2cn[nH]c2[nH]c(=S)n1-c1ccccc1	14.3
Cc1cnc(C(=O)OCC(=O)Nc2cc(S(=O)(=O)N3CCCCC3)ccc2Cl)cn1	19.4
O=C(c1cccs1)N1CCN(c2nc3ccccc3s2)CC1	7.28
Cc1cccc2sc(N(CCCN(C)C)C(=O)COc3ccc(Cl)cc3)nc12.Cl	-6.98
